Assay results reported in PubChem BioAssay (Tox21).
Several values for one entry are separate records, joined by “and”; a condition that tells them apart may be missing. Equal entries are not always repeated. Inconclusive results are not listed. A call without a number means that no potency is given here. Where a structure was tested more than once in an assay, its records may differ in their call. Activity calls are given as the source filed them. Unless noted, the call rests on the fitted dose curve; in most records, active means well fitted curve in the direction sought with a large enough effect in the repeat runs; inconclusive means weak or mixed curves; inactive means no such curve, though single readings can be large; an effect the other way counts as inactive or inconclusive.

Assays:
[1] = qHTS assay to identify small molecule antagonists of the androgen receptor (AR) signaling pathway using the MDA cell line in the presence of 0.5 nM R1881 - cell viability counter screen (AID 1259242); further: nearly all actives have a fitted effect of over 45% in size; further: potency means the concentration at half of the fitted maximal effect
How it was run: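 Live-cell protease activity was measured by CellTiter-Fluor fluorescence after 30 min. Before that, MDA-kb2 MMTV-luciferase cells had 16 hr at 37C without CO2, exposed to test compounds and 0.5 nM R1881 final.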

[2] = target: Estrogen receptor (Homo sapiens) (UniProt P03372); assay: qHTS assay to identify small molecule antagonists of the estrogen receptor alpha (ER-alpha) signaling pathway using the BG1 cell line in the presence of 0.1 nM 17-beta-estradiol (AID 1259244); further: nearly all actives have a fitted effect of over 50% in size; further: potency means the concentration at half of the fitted maximal effect
How it was run: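 Luciferase luminescence (ONE-Glo, 30 min at room temperature) was read after 22 hr at 37C exposure to compounds plus 17beta-estradiol at 0.1 nM final. Cells were VM7Luc4E2 with endogenous ER-alpha and an ERE-driven luciferase, pre-cultured 5 days in hormone-depleted medium.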

[3] = qHTS assay to identify small molecule phospholipidosis (PLD) inducers (AID 1259344; active means well fitted curve in the direction sought with a large enough effect; an effect the other way counts as inactive or inconclusive)
How it was run: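 Phospholipid accumulation was scored by imaging: fixed, Hoechst-counterstained HepG2 cells stained with LipidTOX Red after 24 h compound exposure at 37 C. Read-outs were pit count and pit intensity per well or per cell, with amiodarone and DMSO controls.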

[4] = qHTS assay to identify small molecule HDAC inhibitors (AID 1259364); further: top concentration of the series differs between compounds; nearly all actives have a fitted effect of over 45% in size
How it was run: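 Luminescence read after 30 min room-temperature HDAC-Glo incubation measures cellular class I/II HDAC activity. Compounds were applied for 2 hr at 37 C to HCT-116 wild-type cells seeded the day before.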

[5] = qHTS assay to identify small molecule HDAC inhibitors - cell viability counter screen (AID 1259365); further: series mostly up to about 92 µM; nearly all actives have a fitted effect of over 50% in size
How it was run: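 After overnight seeding at 1,500 cells per well, wild-type HCT-116 cultures took up compounds in DMSO for 2hr at 37 C. Viable cell content came from luminescence with CellTiter-Glo.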

[6] = qHTS assay to identify small molecule agonists of the sonic hedgehog signaling (Shh) pathway - cell viability counter screen (AID 1259366); further: nearly all actives have a fitted effect of over 50% in size; further: potency means the concentration at half of the fitted maximal effect
How it was run: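 Same-well cytotoxicity read. Gli1-Luc reporter 3T3 cells; compounds 24hr, 37C/5% CO2; CellTiter-Fluor fluorescence.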

[7] = qHTS assay to identify small molecule antagonists of the sonic hedgehog signaling (Shh) pathway - cell viability counter screen (AID 1259367); further: nearly all actives have a fitted effect of over 55% in size
How it was run: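 Viability was read by CellTiter-Fluor fluorescence in the same wells, reagent added 23 hr into compound treatment and incubated 1 hr at 37C. The 3T3 Gli1-Luc reporter cells (2,000/well) received conditioned medium after compound and ran 24 hr.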

[8] = qHTS assay to identify small molecule agonists of the sonic hedgehog signaling (Shh) pathway (AID 1259368; calls by dose curve;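 further: NIH/3T3-derived 3T3Gli1-Luc cells carrying a stable Gli1-driven firefly luciferase reporter; series mostly up to about 92 µM; nearly all actives have a fitted effect of over 15% in size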)
How it was run: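 Luminescence was read after 30 min at room temperature with luciferase reagent. Before that, 3T3Gli1-Luc cells (NIH/3T3 clone, stable Gli1-Luc reporter; 2,000/well) were exposed to compounds for 24 hr at 37C, 5% CO2, compounds being added 4 hr post-plating.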

[9] = qHTS assay to identify small molecule antagonists of the sonic hedgehog signaling (Shh) pathway (AID 1259369; calls by dose curve; further: nearly all actives have a fitted effect of over 45% in size; further: potency means the concentration at half of the fitted maximal effect)
How it was run: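 Antagonist mode: compound added to 3T3 Gli1-Luc cells followed by conditioned-medium stimulation, 24 h at 37 C, 5% CO2. Inhibition taken as loss of Gli1-driven luciferase luminescence.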

[10] = qHTS assay to identify small molecule agonists of the androgen receptor (AR) signaling pathway in the presence of an antagonist - cell viability counter screen (AID 1259379); further: nearly all actives have a fitted effect of over 25% in size; further: potency means the concentration at half of the fitted maximal effect
How it was run: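 Cytotoxicity counter-screen run in the same wells as the nilutamide-challenged (3.0 µM final) AR agonist assay in MDA-kb2 cells. Compounds tested at 15 concentrations for 16 h, 37 °C without CO2; CellTiter-Fluor fluorescence read.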

[11] = qHTS assay to identify small molecule agonists of the estrogen receptor beta (ER-beta) signaling pathway - cell viability counter screen (AID 1259380); further: nearly all actives have a fitted effect of over 30% in size; further: potency means the concentration at half of the fitted maximal effect
How it was run: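 Cell viability counter screen: CellTiter-Glo luminescence (30 min, room temperature) measured in the same wells as the beta-lactamase readout, after 16 hr compound exposure at 37C of ER-beta-bla HEK293T cells in 2% charcoal-stripped FBS medium.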

[12] = qHTS assay to identify small molecule antagonists of the estrogen receptor beta (ER-beta) signaling pathway - cell viability counter screen (AID 1259382);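 further: HEK293T cells carrying ER-beta-UAS-bla reporter stimulated with estradiol; series mostly up to about 92 µM; nearly all actives have a fitted effect of over 55% in size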
How it was run: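 Cytotoxicity was measured in the same wells by CellTiter-Glo luminescence after 30 min at room temperature. Cells were ER-beta-bla HEK293T in charcoal-stripped serum, given compound together with 1 nM E2 and incubated 16 h at 37C.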

[13] = target: Estrogen receptor (Homo sapiens) (UniProt P03372); assay: qHTS assay to identify small molecule agonists of the estrogen receptor alpha (ER-alpha) signaling pathway in the presence of an antagonist (AID 1259383; calls by dose curve; further: nearly all actives have a fitted effect of over 15% in size; further: potency means the concentration at half of the fitted maximal effect; on activation: top concentration of the series differs between compounds)
How it was run: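 Agonist-mode confirmation run in the presence of 10.0nM (final) ICI-182,780 antagonist. The reporter was ERE-driven luciferase in VM7Luc4E2 cells, grown in charcoal-stripped serum. Cells were exposed to 15-concentration compound series for 22hr, then ONE-Glo luminescence was read.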

[14] = qHTS assay to identify small molecule agonists or antagonists of the thyroid stimulating hormone receptor (TSHR) signaling pathway - wild type cell line counter screen (AID 1259384; calls by dose curve)
How it was run: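 Counter screen in untransfected Hek293: compounds (15-point titration, triplicate) plus phosphodiesterase inhibitor Ro20-1724 added after 18 h plating; 30 min RT. Intracellular cAMP via competitive d2/cryptate immunoassay, 1 h incubation.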

[15] = target: Thyrotropin receptor (Homo sapiens) (UniProt P16473); assay: qHTS assay to identify small molecule antagonists of the thyroid stimulating hormone receptor (TSHR) signaling pathway (AID 1259385; calls by dose curve; further: nearly all actives have a fitted effect of over 20% in size)
How it was run: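 Antagonist mode: compound-treated TSHR-expressing HEK293 cells were stimulated with 1.5 ng/mL TSH (final) in presence of Ro20-1724 for 30 min at RT. HTRF cAMP detection after 1 h; each compound tested at 15 concentrations, triplicate.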

[16] = qHTS assay to identify small molecule agonists of the estrogen receptor alpha (ER-alpha) signaling pathway in the presence of an antagonist - cell viability counter screen (AID 1259386); further: nearly all actives have a fitted effect of over 30% in size; further: potency means the concentration at half of the fitted maximal effect
How it was run: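 Compounds tested at 15 concentrations for 22 h at 37C alongside 10.0nM (final) ICI-182,780 antagonist, in VM7Luc4E2 cells grown in phenol red-free, charcoal-stripped medium. Viability read by CellTiter-Fluor fluorescence after 1 h reagent incubation.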

[17] = target: Estrogen receptor beta (Homo sapiens) (UniProt Q92731); assay: qHTS assay to identify small molecule agonists of the estrogen receptor beta (ER-beta) signaling pathway (AID 1259377; active means well fitted activation curve with a large enough effect in the signal ratio in the repeat runs, not every such curve was filed as active; the % refers to the signal ratio)
How it was run: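 Read-out: beta-lactamase FRET fluorescence. Cell line: ER-beta-UAS-bla HEK293T in 2% charcoal-stripped FBS. Exposure: 16 hr at 37C. Substrate step: 2 h at room temperature.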

[18] = target: Estrogen receptor beta (Homo sapiens) (UniProt Q92731); assay: qHTS assay to identify small molecule antagonists of the estrogen receptor beta (ER-beta) signaling pathway (AID 1259378; active means well fitted inhibition curve with a large enough effect in the signal ratio in the repeat runs, not every such curve was filed as active; the % refers to the signal ratio; further: potency means the concentration at half of the fitted maximal effect)
How it was run: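 Antagonist mode: compounds added to beta-lactamase reporter HEK293T ER-beta-UAS cells stimulated with E2 (1nM final), 16 hr at 37C. LiveBLAzer B/G FRET substrate, 2 hours room temperature, fluorescence read-out.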

[19] = target: Androgen receptor (Homo sapiens) (UniProt P10275); assay: qHTS assay to identify small molecule antagonists of the androgen receptor (AR) signaling pathway using the MDA cell line in the presence of 0.5 nM R1881 (AID 1259243); further: potency means the concentration at half of the fitted maximal effect; nearly all actives have a fitted effect of over 50% in size
How it was run: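 Luminescent reporter readout (ONE-Glo, 30 min, room temperature) after 16 hr co-treatment of MDA-kb2 cells with test compounds and 0.5 nM R1881 final, at 37C without CO2. The MMTV-driven luciferase responds to both AR and GR.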

[20] = target: Androgen receptor (Homo sapiens) (UniProt P10275); assay: qHTS assay to identify small molecule agonists of the androgen receptor (AR) signaling pathway in the presence of an antagonist (AID 1259381; calls by dose curve; further: nearly all actives have a fitted effect of over 15% in size)
How it was run: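 Agonist-mode confirmation run against 3.0 uM final nilutamide: compounds titrated at 15 concentrations onto MDA-kb2 MMTV-luciferase reporter cells. Luminescence measured with ONE-Glo following 16 hr incubation, 37C, 0% CO2.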

Estrogen receptor beta (Homo sapiens), sequence (Q92731 whole entry, looked up): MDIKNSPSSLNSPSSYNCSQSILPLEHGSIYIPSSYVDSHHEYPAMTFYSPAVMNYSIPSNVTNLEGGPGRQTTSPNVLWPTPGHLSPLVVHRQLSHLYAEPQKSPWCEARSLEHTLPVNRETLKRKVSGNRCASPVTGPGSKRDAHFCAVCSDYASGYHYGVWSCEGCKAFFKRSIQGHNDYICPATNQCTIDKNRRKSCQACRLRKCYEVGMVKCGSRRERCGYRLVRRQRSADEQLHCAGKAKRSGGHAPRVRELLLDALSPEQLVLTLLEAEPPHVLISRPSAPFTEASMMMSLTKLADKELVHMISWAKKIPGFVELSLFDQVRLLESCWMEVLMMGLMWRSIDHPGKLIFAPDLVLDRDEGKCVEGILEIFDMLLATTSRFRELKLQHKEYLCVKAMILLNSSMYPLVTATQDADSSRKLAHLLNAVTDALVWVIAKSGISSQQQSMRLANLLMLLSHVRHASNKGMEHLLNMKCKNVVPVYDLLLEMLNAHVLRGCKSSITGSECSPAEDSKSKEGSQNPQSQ
Thyrotropin receptor (Homo sapiens), sequence (P16473 whole entry, looked up): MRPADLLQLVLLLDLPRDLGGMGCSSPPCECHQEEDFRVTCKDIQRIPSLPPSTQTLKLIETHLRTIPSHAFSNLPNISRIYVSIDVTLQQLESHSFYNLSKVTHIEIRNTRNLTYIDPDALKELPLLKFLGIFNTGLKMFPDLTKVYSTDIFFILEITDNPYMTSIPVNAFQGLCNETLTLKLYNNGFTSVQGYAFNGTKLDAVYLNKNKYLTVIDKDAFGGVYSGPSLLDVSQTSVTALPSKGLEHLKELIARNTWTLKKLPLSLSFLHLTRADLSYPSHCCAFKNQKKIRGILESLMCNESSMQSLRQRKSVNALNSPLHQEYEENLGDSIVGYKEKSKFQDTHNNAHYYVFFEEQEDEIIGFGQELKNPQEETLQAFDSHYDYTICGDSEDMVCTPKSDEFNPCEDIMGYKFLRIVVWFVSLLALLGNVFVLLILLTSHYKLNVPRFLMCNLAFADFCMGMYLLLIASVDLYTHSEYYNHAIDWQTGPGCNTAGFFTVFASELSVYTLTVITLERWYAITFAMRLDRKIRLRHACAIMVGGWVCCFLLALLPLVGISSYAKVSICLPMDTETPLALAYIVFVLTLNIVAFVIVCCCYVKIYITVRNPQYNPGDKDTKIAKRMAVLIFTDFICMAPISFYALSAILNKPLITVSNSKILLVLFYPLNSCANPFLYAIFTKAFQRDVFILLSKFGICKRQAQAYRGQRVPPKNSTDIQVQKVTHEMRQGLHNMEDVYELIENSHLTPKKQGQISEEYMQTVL
Androgen receptor (Homo sapiens), sequence (P10275 whole entry, looked up): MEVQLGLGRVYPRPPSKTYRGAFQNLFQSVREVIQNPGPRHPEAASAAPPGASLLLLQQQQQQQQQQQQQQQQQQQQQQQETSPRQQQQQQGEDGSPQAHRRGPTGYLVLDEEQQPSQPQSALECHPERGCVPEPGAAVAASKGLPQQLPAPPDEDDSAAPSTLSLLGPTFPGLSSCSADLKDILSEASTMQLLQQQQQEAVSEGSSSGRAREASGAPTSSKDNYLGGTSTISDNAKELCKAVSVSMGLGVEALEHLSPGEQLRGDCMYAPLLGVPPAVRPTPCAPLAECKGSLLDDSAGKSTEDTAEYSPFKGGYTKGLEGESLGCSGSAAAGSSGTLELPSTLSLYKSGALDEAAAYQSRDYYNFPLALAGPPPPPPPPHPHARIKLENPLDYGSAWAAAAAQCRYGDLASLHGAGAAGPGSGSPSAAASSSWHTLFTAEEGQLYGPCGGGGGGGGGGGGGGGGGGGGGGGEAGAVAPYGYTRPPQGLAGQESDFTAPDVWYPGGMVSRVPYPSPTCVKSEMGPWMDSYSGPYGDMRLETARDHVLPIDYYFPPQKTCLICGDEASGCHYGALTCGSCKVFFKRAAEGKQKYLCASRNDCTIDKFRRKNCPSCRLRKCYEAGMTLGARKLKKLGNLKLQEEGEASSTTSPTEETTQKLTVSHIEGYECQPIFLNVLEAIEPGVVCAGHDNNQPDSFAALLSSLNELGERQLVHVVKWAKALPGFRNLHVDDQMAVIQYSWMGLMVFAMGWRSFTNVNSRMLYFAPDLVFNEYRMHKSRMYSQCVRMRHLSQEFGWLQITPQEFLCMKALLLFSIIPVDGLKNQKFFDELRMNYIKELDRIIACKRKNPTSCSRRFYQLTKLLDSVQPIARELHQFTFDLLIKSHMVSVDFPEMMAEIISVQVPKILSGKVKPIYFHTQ
Estrogen receptor (Homo sapiens), sequence (P03372 whole entry, looked up): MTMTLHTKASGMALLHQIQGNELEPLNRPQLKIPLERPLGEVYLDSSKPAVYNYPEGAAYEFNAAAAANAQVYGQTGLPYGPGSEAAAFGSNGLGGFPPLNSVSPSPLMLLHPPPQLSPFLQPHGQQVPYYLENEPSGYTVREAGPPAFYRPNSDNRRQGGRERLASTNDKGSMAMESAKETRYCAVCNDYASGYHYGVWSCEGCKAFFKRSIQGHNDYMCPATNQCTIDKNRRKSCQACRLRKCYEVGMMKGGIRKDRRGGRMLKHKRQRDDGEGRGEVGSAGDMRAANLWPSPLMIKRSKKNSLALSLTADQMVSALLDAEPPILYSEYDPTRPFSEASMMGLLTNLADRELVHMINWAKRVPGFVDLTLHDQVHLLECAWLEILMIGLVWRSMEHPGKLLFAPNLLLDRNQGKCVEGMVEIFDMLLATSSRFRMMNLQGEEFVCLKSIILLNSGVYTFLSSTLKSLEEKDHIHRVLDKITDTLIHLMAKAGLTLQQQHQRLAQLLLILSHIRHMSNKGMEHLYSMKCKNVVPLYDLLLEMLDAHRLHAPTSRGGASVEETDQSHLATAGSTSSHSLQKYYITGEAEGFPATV

| SMILES | Potency [1] | Potency [2] | Potency [3] | Potency [4] | Potency [5] | Potency [6] | Potency [7] | outcome [8] | Potency [9] | Potency [10] | Potency [11] | Potency [12] | Potency [13] | Potency [14] | Potency [15] | Potency [16] | Potency [17] | Potency [18] | Potency [19] | Potency [20] |
| --- | --- | --- | --- | --- | --- | --- | --- | --- | --- | --- | --- | --- | --- | --- | --- | --- | --- | --- | --- | --- |
| CN(N=O)C(=O)N[C@@H]1[C@@H](O)[C@H](O)[C@@H](CO)O[C@@H]1O | inactive | inactive | inactive | inactive | inactive | inactive | inactive | inactive | inactive | inactive | inactive | inactive | inactive | inactive | inactive | inactive |  |  |  |  |
| COc1ccc(C(Cl)=C(c2ccc(OC)cc2)c2ccc(OC)cc2)cc1 | inactive | 2.72 µM (active) and 7.7 µM (active) and 2.11 µM (active) | inactive | inactive | inactive | inactive | inactive | inactive | inactive | inactive | inactive |  | 15.3 µM (active) and 8.41 µM (active) |  |  | inactive | inactive | 433 nM (active) and 668 nM (active) |  |  |
| CN(C)C(=O)Nc1ccc(Cl)c(Cl)c1 | inactive | inactive | inactive | inactive | inactive | inactive | inactive | inactive | inactive | inactive | inactive | inactive | inactive | inactive | inactive | inactive |  |  | 30.5 µM (active) and 27.3 µM (active) and 23.7 µM (active) | inactive |
| Cc1ncc([N+](=O)[O-])n1C | inactive | inactive |  | inactive | inactive | inactive | inactive | inactive | inactive | inactive | inactive | inactive | inactive | inactive | inactive | inactive |  |  |  |  |
| C=C(C)C(=O)OCC(C)O (stereo not drawn) | inactive | inactive |  | inactive | inactive | inactive | inactive | inactive | inactive | inactive | inactive | inactive | inactive | inactive | inactive | inactive | inactive | inactive |  |  |
| Cn1c(=O)c2c(ncn2C)n(C)c1=O | inactive |  | inactive | inactive | inactive | inactive |  | inactive | 17.4 µM (active) and inactive | 55.1 µM (active) and inactive | inactive |  |  |  |  | 61.9 µM (active) and inactive |  |  |  |  |
| CN(C)C(=S)SC(=S)N(C)C | 2.5 µM (active) and 1.72 µM (active) and 3.35 µM (active) |  | inactive | inactive | inactive | 3.14 µM (active) and 545 nM (active) and 2.11 µM (active) |  | inactive | 280 nM (active) and 109 nM (active) and 2.66 µM (active) | 3.96 µM (active) and inactive | 1.25 µM (active) and 2.17 µM (active) and 1.06 µM (active) |  |  | inactive | inactive | 35.3 µM (active) and 3.06 µM (active) and inactive |  |  |  |  |
